# In PubChem BioAssay AID1159580 (chemical genetic matrix, 2015):
# In all, about 5,500 compounds went through this assay and about 2,000 (36%) were called active. Inconclusive results (about 18%) are left out. The list shows a part of the results. A number with no mark means an inactive call. Cut-off read from the data, not from the text of the source: active = normalized growth mostly below about 0.91 (no sharp cut-off); inconclusive = no clear call, values can overlap the other calls; inactive = mostly above about 0.92.
# Assay: chemical genetic growth profiling, strain panel (AID 1159580);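 note: tested at 20 µM; growth read once vehicle control cultures reached saturation at 30 °C; 1 = growth at the plate median or of vehicle wells; lower values mean less growth of the strain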
# Conditions: growth OD
compound,measurement,setting,value
CC1CCCC(C)N1NC(=O)c1ccc(Cl)c(S(N)(=O)=O)c1 (stereo unspecified),normalized growth,"S. cerevisiae deletion strains, locus YKL009W, strain mrt4, active compounds read low",0.973
same,normalized growth,"S. cerevisiae deletion strains, locus YKL068W, active compounds read low",0.992
same,normalized growth,"S. cerevisiae deletion strains, locus YKL085W, strain MDH1 (second series), active compounds read low",0.987
same,normalized growth,"S. cerevisiae deletion strains, locus YKL085W, strain MDH1, active compounds read low",0.987
same,normalized growth,"S. cerevisiae deletion strains, locus YKL160W, strain elf1, active compounds read low",0.995
same,normalized growth,"S. cerevisiae deletion strains, locus YKL190W, strain CNB1, active compounds read low",0.99
same,normalized growth,"S. cerevisiae deletion strains, locus YKR001C, strain vps1, active compounds read low",1
same,normalized growth,"S. cerevisiae deletion strains, locus YKR026C, strain gcn3, active compounds read low",0.999
same,normalized growth,"S. cerevisiae deletion strains, locus YKR091W, strain srl3, active compounds read low",1.02
same,normalized growth,"S. cerevisiae deletion strains, locus YLL001W, strain dnm1, active compounds read low",1.01
same,normalized growth,"S. cerevisiae deletion strains, locus YLL026W, active compounds read low",1.02
same,normalized growth,"S. cerevisiae deletion strains, locus YLL041C, strain sdh2, active compounds read low",0.998
same,normalized growth,"S. cerevisiae deletion strains, locus YLR027C, strain aat2, active compounds read low",1.03
same,normalized growth,"S. cerevisiae deletion strains, locus YLR039C, strain RIC1, active compounds read low",0.989
same,normalized growth,"S. cerevisiae deletion strains, locus YLR058C, strain SHM2, active compounds read low",0.99
same,normalized growth,"S. cerevisiae deletion strains, locus YLR102C, strain apc9, active compounds read low",0.996
same,normalized growth,"S. cerevisiae deletion strains, locus YLR113W, strain HOG1, active compounds read low",0.993
same,normalized growth,"S. cerevisiae deletion strains, locus YLR221C, strain rsa3, active compounds read low",1.04
same,normalized growth,"S. cerevisiae deletion strains, locus YLR258W, strain gsy2, active compounds read low",0.998
same,normalized growth,"S. cerevisiae deletion strains, locus YLR262C, strain YPT6 (second series), active compounds read low",1.01
same,normalized growth,"S. cerevisiae deletion strains, locus YLR262C, strain YPT6, active compounds read low",0.997
same,normalized growth,"S. cerevisiae deletion strains, locus YLR268W, strain sec22, active compounds read low",0.933
same,normalized growth,"S. cerevisiae deletion strains, locus YLR320W, strain mms22, active compounds read low",1.02
same,normalized growth,"S. cerevisiae deletion strains, locus YLR330W, strain CHS5, active compounds read low",0.989
same,normalized growth,"S. cerevisiae deletion strains, locus YLR342W, strain FKS1 (second series), active compounds read low",1.06
same,normalized growth,"S. cerevisiae deletion strains, locus YLR342W, strain FKS1, active compounds read low",1.01
same,normalized growth,"S. cerevisiae deletion strains, locus YLR357W, strain rsc2, active compounds read low",1.05
same,normalized growth,"S. cerevisiae deletion strains, locus YLR370C, strain arc18, active compounds read low",1.01
same,normalized growth,"S. cerevisiae deletion strains, locus YLR371W, strain rom2, active compounds read low",1
same,normalized growth,"S. cerevisiae deletion strains, locus YLR384C, strain iki3, active compounds read low",1.01
same,normalized growth,"S. cerevisiae deletion strains, locus YLR418C, strain cdc73, active compounds read low",1.01
same,normalized growth,"S. cerevisiae deletion strains, locus YML016C, strain PPZ1, active compounds read low",0.991
same,normalized growth,"S. cerevisiae deletion strains, locus YML032C, strain rad52, active compounds read low",0.975
same,normalized growth,"S. cerevisiae deletion strains, locus YML120C, strain ndi1, active compounds read low",1.01
same,normalized growth,"S. cerevisiae deletion strains, locus YML124C, strain tub3, active compounds read low",0.988
same,normalized growth,"S. cerevisiae deletion strains, locus YMR058W, strain fet3, active compounds read low",1.03
same,normalized growth,"S. cerevisiae deletion strains, locus YMR078C, strain ctf18, active compounds read low",1.01
same,normalized growth,"S. cerevisiae deletion strains, locus YMR125W, strain sto1, active compounds read low",1.01
same,normalized growth,"S. cerevisiae deletion strains, locus YMR129W, active compounds read low",1.02
same,normalized growth,"S. cerevisiae deletion strains, locus YMR205C, strain PFK2, active compounds read low",0.992
same,normalized growth,"S. cerevisiae deletion strains, locus YMR223W, strain ubp8, active compounds read low",1.03
same,normalized growth,"S. cerevisiae deletion strains, locus YMR231W, strain pep5, active compounds read low",1.02
same,normalized growth,"S. cerevisiae deletion strains, locus YMR263W, strain SAP30, active compounds read low",0.982
same,normalized growth,"S. cerevisiae deletion strains, locus YMR307W, strain GAS1, active compounds read low",1.09
same,normalized growth,"S. cerevisiae deletion strains, locus YNL067W, strain RPL9B, active compounds read low",0.973
same,normalized growth,"S. cerevisiae deletion strains, locus YNL071W, strain lat1, active compounds read low",1.02
same,normalized growth,"S. cerevisiae deletion strains, locus YNL128W, strain TEP1, active compounds read low",1
same,normalized growth,"S. cerevisiae deletion strains, locus YNL153C, strain GIM3, active compounds read low",0.981
same,normalized growth,"S. cerevisiae deletion strains, locus YNL183C, strain NPR1, active compounds read low",0.952
same,normalized growth,"S. cerevisiae deletion strains, locus YNL209W, strain ssb2, active compounds read low",1
same,normalized growth,"S. cerevisiae deletion strains, locus YNL233W, strain BNI4, active compounds read low",0.977
same,normalized growth,"S. cerevisiae deletion strains, locus YNL248C, strain rpa49, active compounds read low",1.02
same,normalized growth,"S. cerevisiae deletion strains, locus YNL250W, strain rad50, active compounds read low",0.981
same,normalized growth,"S. cerevisiae deletion strains, locus YNL271C, strain bni1, active compounds read low",0.986
same,normalized growth,"S. cerevisiae deletion strains, locus YNL298W, strain CLA4, active compounds read low",0.985
same,normalized growth,"S. cerevisiae deletion strains, locus YNL307C, strain MCK1, active compounds read low",0.98
same,normalized growth,"S. cerevisiae deletion strains, locus YNL322C, strain KRE1 (second series), active compounds read low",1.11 [resistant] (active)
same,normalized growth,"S. cerevisiae deletion strains, locus YNL322C, strain KRE1, active compounds read low",0.99
same,normalized growth,"S. cerevisiae deletion strains, locus YNR049C, strain mso1, active compounds read low",1
same,normalized growth,"S. cerevisiae deletion strains, locus YNR052C, strain pop2, active compounds read low",0.996
same,normalized growth,"S. cerevisiae deletion strains, locus YOL006C, strain TOP1, active compounds read low",0.953
same,normalized growth,"S. cerevisiae deletion strains, locus YOL012C, strain htz1",0.717
same,normalized growth,"S. cerevisiae deletion strains, locus YOL147C, strain pex11, active compounds read low",0.99
same,normalized growth,"S. cerevisiae deletion strains, locus YOR001W, strain rrp6, active compounds read low",1.02
same,normalized growth,"S. cerevisiae deletion strains, locus YOR061W, strain CKA2, active compounds read low",0.999
same,normalized growth,"S. cerevisiae deletion strains, locus YOR069W, strain VPS5, active compounds read low",0.996
same,normalized growth,"S. cerevisiae deletion strains, locus YOR070C, strain gyp1, active compounds read low",1.02
same,normalized growth,"S. cerevisiae deletion strains, locus YOR080W, strain dia2, active compounds read low",1.02
same,normalized growth,"S. cerevisiae deletion strains, locus YOR083W, strain WHI5, active compounds read low",1.01
same,normalized growth,"S. cerevisiae deletion strains, locus YOR106W, strain vam3, active compounds read low",0.988
same,normalized growth,"S. cerevisiae deletion strains, locus YOR136W, strain idh2, active compounds read low",1.01
same,normalized growth,"S. cerevisiae deletion strains, locus YOR144C, strain elg1, active compounds read low",0.994
same,normalized growth,"S. cerevisiae deletion strains, locus YOR184W, strain ser1, active compounds read low",0.989
same,normalized growth,"S. cerevisiae deletion strains, locus YOR231W, strain MKK1, active compounds read low",0.979
same,normalized growth,"S. cerevisiae deletion strains, locus YOR265W, strain rbl2, active compounds read low",1.01
same,normalized growth,"S. cerevisiae deletion strains, locus YOR270C, strain vph1, active compounds read low",1.04
same,normalized growth,"S. cerevisiae deletion strains, locus YOR290C, strain snf2, active compounds read low",1.01
same,normalized growth,"S. cerevisiae deletion strains, locus YOR316C, strain cot1, active compounds read low",0.985
same,normalized growth,"S. cerevisiae deletion strains, locus YPL051W, strain arl3, active compounds read low",1.02
same,normalized growth,"S. cerevisiae deletion strains, locus YPL055C, strain LGE1, active compounds read low",1.01
same,normalized growth,"S. cerevisiae deletion strains, locus YPL078C, strain atp4, active compounds read low",1.02
same,normalized growth,"S. cerevisiae deletion strains, locus YPL106C, strain sse1, active compounds read low",0.998
same,normalized growth,"S. cerevisiae deletion strains, locus YPL240C, strain hsp82, active compounds read low",1.01
same,normalized growth,"S. cerevisiae deletion strains, locus YPL241C, strain CIN2, active compounds read low",1
same,normalized growth,"S. cerevisiae deletion strains, locus YPL256C, strain CLN2, active compounds read low",0.948
same,normalized growth,"S. cerevisiae deletion strains, locus YPR119W, strain clb2, active compounds read low",0.99
same,normalized growth,"S. cerevisiae deletion strains, locus YPR141C, strain kar3, active compounds read low",0.985
same,normalized growth,"S. cerevisiae deletion strains, locus YPR163C, strain tif3, active compounds read low",0.99
same,normalized growth,"S. cerevisiae deletion strains, locus YPR167C, strain met16, active compounds read low",0.989
same,normalized growth,"S. cerevisiae deletion strains, strain wtn01, active compounds read low",0.989
same,normalized growth,"S. cerevisiae strains, strain wild type, active compounds read low",1.01
